# Source: the supplement of paper PMC3545927
# This is one part of the list. No count for the full screen is at hand.
# Target: furin, P09958
# Assay: furin cleavage Z-score vs untreated control; higher = more cleavage, active = 3.5 or more, inactive = 1 or less, 8 variable residues between constant flanks
# In short: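 In 50 mM HEPES pH 7.5 with CaCl2 and NaCl, purified furin was incubated with bead-anchored 8-mer peptide–cDNA fusions at 1:10 enzyme:substrate in 0.01 ml. Incubation times were 7.5, 15 and 30 min. DNA set free by cleavage was adapter-tagged by PCR and sequenced, with read counts taken as abundance. Log counts relative to furin-free reactions, after lowess adjustment and median absolute deviation scaling, form the cleavage Z-score.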
# furin, P09958, sequence (P09958 whole entry): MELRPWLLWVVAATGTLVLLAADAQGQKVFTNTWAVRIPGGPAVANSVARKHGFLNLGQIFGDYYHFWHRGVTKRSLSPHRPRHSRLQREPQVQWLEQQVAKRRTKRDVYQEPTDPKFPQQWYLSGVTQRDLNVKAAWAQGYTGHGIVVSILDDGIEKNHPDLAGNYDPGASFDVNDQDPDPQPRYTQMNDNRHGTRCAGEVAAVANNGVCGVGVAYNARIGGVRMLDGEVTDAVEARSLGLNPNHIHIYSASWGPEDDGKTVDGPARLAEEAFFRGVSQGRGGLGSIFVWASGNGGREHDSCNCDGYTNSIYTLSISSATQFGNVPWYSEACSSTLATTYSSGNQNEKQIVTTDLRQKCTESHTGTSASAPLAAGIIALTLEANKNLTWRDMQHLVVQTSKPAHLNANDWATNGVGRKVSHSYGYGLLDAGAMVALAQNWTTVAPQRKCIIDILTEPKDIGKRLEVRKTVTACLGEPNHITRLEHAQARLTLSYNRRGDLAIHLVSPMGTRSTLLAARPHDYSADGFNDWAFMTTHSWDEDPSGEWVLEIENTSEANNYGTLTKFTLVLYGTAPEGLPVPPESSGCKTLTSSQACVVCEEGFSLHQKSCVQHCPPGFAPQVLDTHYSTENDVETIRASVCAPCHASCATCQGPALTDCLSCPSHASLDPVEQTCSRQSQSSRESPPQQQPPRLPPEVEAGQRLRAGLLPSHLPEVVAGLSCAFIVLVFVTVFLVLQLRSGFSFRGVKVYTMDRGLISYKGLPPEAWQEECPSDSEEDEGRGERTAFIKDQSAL
Sequence,furin cleavage Z-score (7.5 min),furin cleavage Z-score (15 min),furin cleavage Z-score (30 min)
CASTKVPAAYAGNASASA [HC779],-0.328 (inactive),-0.544 (inactive),0.327 (inactive)
CAPGALVVGVAGNASASA [HC1105],-0.0947 (inactive),0.679 (inactive),-0.0726 (inactive)
CARKYRFHGGAGNASASA [FS-1734],0.847 (inactive),-1.27 (inactive),-0.103 (inactive)
CARKYREVFCAGNASASA [FS-2041],0.9 (inactive),2.75,2.7
CADSTVTESDAGNASASA [HC1483],-0.354 (inactive),0.495 (inactive),0.157 (inactive)
CARKARFIHDAGNASASA [FS-2421],2.71,4.77 (active),7.1 (active)
CARKYRSHHDAGNASASA [FS-2428],1.45,4.06 (active),3.48
CARKARFGSEAGNASASA [FS-2958],0.624 (inactive),0.0236 (inactive),1.04
CARKYRSNKGAGNASASA [FS-2703],0.0213 (inactive),0.138 (inactive),1.58
CARKAREVCDAGNASASA [FS-1900],5.27 (active),5.4 (active),4.27 (active)
CASTPCSADLAGNASASA [HC2551],1.45,0.00667 (inactive),2.02
CANYTFALWRAGNASASA [HC1199],-0.0905 (inactive),-0.132 (inactive),1.34
CAAGVDAETHAGNASASA [HC350],-0.719 (inactive),-1.77 (inactive),-1.18 (inactive)
CAEVKTSTWVAGNASASA [HC2194],0.637 (inactive),-0.239 (inactive),-1.95 (inactive)
CANNSREKKAAGNASASA [FS-1378],-0.625 (inactive),-0.493 (inactive),-0.698 (inactive)
CAMKARPEKSAGNASASA [FS-1139],0.00638 (inactive),-0.792 (inactive),-2.08 (inactive)
CADIPRYKRMAGNASASA [FS-1189],6.09 (active),5.32 (active),5.91 (active)
CAKDSRLSRDAGNASASA [FS-1017],-0.904 (inactive),0.551 (inactive),0.282 (inactive)
CAVKAAASKVAGNASASA [HC1406],-0.468 (inactive),1.05,-0.785 (inactive)
CAVKARIKRMAGNASASA [FS-310],8.88 (active),10.6 (active),7.99 (active)
CATLSRKSRDAGNASASA [FS-1173],10.1 (active),11.3 (active),6.95 (active)
CATLSRKKRAAGNASASA [FS-567],9.09 (active),8.88 (active),6.75 (active)
CAKLEVVTSTAGNASASA [HC2274],0.95 (inactive),0.175 (inactive),-1.42 (inactive)
CAIISKKKRMAGNASASA [FS-908],0.592 (inactive),-0.299 (inactive),1.14
CAGHITGHRMAGNASASA [HC316],0.56 (inactive),-0.81 (inactive),-0.0561 (inactive)
CAVISRKKRMAGNASASA [FS-888],8.47 (active),11.4 (active),8.35 (active)
CATNRRKKRAAGNASASA [FS-1174],8.44 (active),7.81 (active),8.15 (active)
CATNRRPQDVAGNASASA [HC168],-1.65 (inactive),-1.52 (inactive),0.59 (inactive)
